Screening results: PubChem BioAssay, several laboratories
In the library only some 10% were active in any assay of this set; here they are far more common.
HCT116 PTEN-null: PTEN-deleted cell growth suppression | HCT116 PTEN-null viability, CellTiter-Glo, 60 h; stronger effect = lower value | viability, % at 10 µM | 140,000 tested, 1.2% active;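 active = viability at or below a set limit, 4 SD under the median of all tested compounds, cut at about 3.7% in these data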;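 also: PTEN knockout HCT116 line with beta catenin targeted HCT116 as companion control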
p97 ATPase inh: inhibitors of human p97 ATPase; AID 1481; recombinant p97 ATPase, Kinase-Glo ATP luminescence, 3 h; inhibition, % at 8 µM; P55072; 220,000 tested, 0.42% active; in the data active = inhibition above about 15%;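 also: 0% = DMSO vehicle and 100% = wells lacking enzyme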
Target sequence (P55072 whole entry, looked up): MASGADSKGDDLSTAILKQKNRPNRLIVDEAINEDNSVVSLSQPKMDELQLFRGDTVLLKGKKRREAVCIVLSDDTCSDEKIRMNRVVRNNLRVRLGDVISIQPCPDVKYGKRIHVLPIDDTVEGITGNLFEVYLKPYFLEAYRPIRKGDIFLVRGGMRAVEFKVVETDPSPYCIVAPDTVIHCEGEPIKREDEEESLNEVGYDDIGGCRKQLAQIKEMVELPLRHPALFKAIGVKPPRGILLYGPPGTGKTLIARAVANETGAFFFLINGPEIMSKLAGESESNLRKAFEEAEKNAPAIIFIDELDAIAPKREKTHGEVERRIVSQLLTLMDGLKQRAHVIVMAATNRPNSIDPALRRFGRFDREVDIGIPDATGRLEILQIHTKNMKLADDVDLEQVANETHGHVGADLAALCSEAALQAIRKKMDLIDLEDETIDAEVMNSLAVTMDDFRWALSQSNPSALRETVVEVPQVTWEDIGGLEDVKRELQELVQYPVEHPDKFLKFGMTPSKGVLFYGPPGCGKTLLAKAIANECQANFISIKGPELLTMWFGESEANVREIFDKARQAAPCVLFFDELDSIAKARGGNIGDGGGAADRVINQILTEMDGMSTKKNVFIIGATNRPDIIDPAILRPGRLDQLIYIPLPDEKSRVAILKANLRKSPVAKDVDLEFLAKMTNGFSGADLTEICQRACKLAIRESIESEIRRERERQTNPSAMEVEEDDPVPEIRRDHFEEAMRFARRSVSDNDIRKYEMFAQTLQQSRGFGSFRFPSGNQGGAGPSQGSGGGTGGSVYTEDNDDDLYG
L major viab: inhibitors of Leishmania major promastigote growth; 200,000 tested, 9% active; inhibition, % at 10 µM; Leishmania major promastigotes, resazurin fluorescence viability; in the data active = inhibition above about 50%;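 also: promastigotes grown with compound for 44 hours at 28 °C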
INS promoter inh: TRM-6 insulin promoter activity inhibition. 130,000 tested, 0.9% active. inhibition, % at 2 µM. TRM-6 cells (human fetal islet line), insulin promoter-eGFP reporter, imaging; reporter expression induced with tamoxifen;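 active = inhibition above the mean plus 3 SD, with well images judged a real hit on visual review, cut at about 60% in these data, passing the limit was not always enough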
ROMK mod: modulates human ROMK potassium channel activity. AID 1918. B-score at 10 µM. P48048. Tet-inducible ROMK, thallium flux fluorescence; actives lie on both sides. 130,000 tested, 2% active;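 active = signal ratio slope over the read window, or its plate-corrected B-score, at least 3 SD from the plate mean, either direction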;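 also: B-score of the F/F0 ratio slope over 7 to 12 s after thallium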
HCT116 bCat-KO: beta-catenin-lacking colon tumor cell growth suppression | viability, % at 10 µM | AID 818 | 140,000 tested, 1.5% active | HCT116 beta-catenin knockout viability, CellTiter-Glo, 60 h; stronger effect = lower value;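 active = viability at or under a set limit, the compound median less 4 SD, cut at about 6% in these data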;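 also: 0% = Hyamine 1622 control at 20 µM and 100% = untreated cell control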
* marks the source's active call; other numbers are inactive results.

Screening COc1ccc(CNc2nc3ccccc3n2C)c(O)c1 returned p97 ATPase inh 1.6.
For COc1cc2c(cc1NC(=O)CSc1nc3cc(Cl)ccc3s1)oc1ccccc12 the results were HCT116 PTEN-null 9.9, p97 ATPase inh 1.2, L major viab 50.6*, INS promoter inh 44.7, ROMK mod -0.233 and HCT116 bCat-KO 11.7.
For COc1cccc(/C=N/NC(=O)c2cc3cc([N+](=O)[O-])ccc3s2)c1O the results were HCT116 PTEN-null 11.2, p97 ATPase inh 5.5, L major viab 99.7*, INS promoter inh 24.0, ROMK mod -0.0669 and HCT116 bCat-KO 10.6.
Screening COc1ccc(S(=O)(=O)N2CCOCC2)cc1NC(=O)CO/N=C/c1ccccc1OC(F)F returned HCT116 PTEN-null 89.3, p97 ATPase inh 10.2, L major viab 6.7, INS promoter inh 30.8, ROMK mod -0.622 and HCT116 bCat-KO 92.6.
Screening CCn1nc(C)c(NS(=O)(=O)c2ccccc2)c1C returned HCT116 PTEN-null 89.2, p97 ATPase inh 3.6, L major viab -2.5, INS promoter inh 14.3, ROMK mod 0.351 and HCT116 bCat-KO 101.3.
For CC(C)(C)c1ccccc1OCCCCCn1ccnc1 the results were p97 ATPase inh 1.4, L major viab 94.8*, INS promoter inh -28.6 and ROMK mod -1.38.
`CCOC(=O)c1ccc(CNC(=O)Cn2nnc(-c3ccccc3)n2)o1` gave p97 ATPase inh 0.9, L major viab 5.2, INS promoter inh -100.0 and ROMK mod 0.437.
`Cc1cccc(NC(=O)C(=O)NCC2CCCO2)c1` (stereo unspecified) gave p97 ATPase inh 10.0, L major viab -5.4 and ROMK mod -0.174.
Screening O=C(N/N=C/C(Cl)=C\c1ccccc1)c1cnccn1 returned HCT116 PTEN-null 5.7, p97 ATPase inh -2.9, L major viab 9.7, INS promoter inh -11.9, ROMK mod 0.917 and HCT116 bCat-KO 4.0*.
Screening Cc1ccc(NC(=O)Cn2cc(S(=O)(=O)c3ccccc3)c(=O)c3cc(F)ccc32)cc1 returned HCT116 PTEN-null 86.0, p97 ATPase inh 5.6, L major viab -6.9, INS promoter inh 5.0, ROMK mod -1.41 and HCT116 bCat-KO 85.6.
Screening O=C(NC(=S)NCCN1CCOCC1)c1cccc(Cl)c1 returned HCT116 PTEN-null 95.4, p97 ATPase inh 0.3, L major viab 1.3, INS promoter inh 13.8 and HCT116 bCat-KO 90.3.
Screening CCOc1cc(S(=O)(=O)NCCN2CCOCC2)c(C)cc1C returned HCT116 PTEN-null 90.4, p97 ATPase inh -5.2, L major viab 1.4, INS promoter inh -86.4 and HCT116 bCat-KO 91.4.
`CC(C)[C@H](NC(=O)c1ccco1)C(=O)OCC(=O)c1ccc2c(c1)NC(=O)CO2` gave p97 ATPase inh -1.4, L major viab -3.6 and ROMK mod -0.537.
Screening CCc1cccc(OCCCCNCCOC)c1 returned HCT116 PTEN-null 102.0, p97 ATPase inh 1.0, L major viab 90.4*, INS promoter inh 20.0 and HCT116 bCat-KO 91.3.
For CCOC(=O)/C(C#N)=C1\SS/C(=C(/C#N)C(=O)OCC)S1 the results were p97 ATPase inh 1.6.
`O=C(CN1CCN(c2ccc(O)cc2)CC1)Nc1cc(S(=O)(=O)N2CCCCC2)ccc1Cl` gave p97 ATPase inh 1.3, L major viab 98.6* and ROMK mod 0.0658.
`CC(C)NC(=O)CSc1nc(N)c(NC(=O)c2ccccc2F)c(=O)[nH]1` gave HCT116 PTEN-null 101.0, p97 ATPase inh -6.3, L major viab -5.3, INS promoter inh 40.0, ROMK mod 0.208 and HCT116 bCat-KO 95.4.
Screening O=C(CCn1c(=S)oc2ccccc21)NC1CCCCC1 returned p97 ATPase inh 1.3 and ROMK mod 0.114.
For C/C(=N\NC(=O)c1ccc([N+](=O)[O-])cc1)c1cc2ccccc2oc1=O the results were HCT116 PTEN-null 27.2, p97 ATPase inh 4.3, L major viab -7.2 and HCT116 bCat-KO 35.3.
For CCc1nnc(NC(=O)CSc2nnc(-c3ccoc3C)n2-c2ccccc2)s1 the results were HCT116 PTEN-null 90.9, p97 ATPase inh -4.0, L major viab -18.3, INS promoter inh 81.4*, ROMK mod -0.0633 and HCT116 bCat-KO 102.8.
COc1ccc(NC(=O)CN(c2ccc([N+](=O)[O-])cc2)S(=O)(=O)c2ccccc2)cc1 was read as HCT116 PTEN-null 30.5, p97 ATPase inh 3.0, L major viab 33.6, INS promoter inh -18.8, ROMK mod -1.89 and HCT116 bCat-KO 30.6.
`OCC1(Cc2ccccc2Cl)CCN(C/C=C/c2ccccc2)CC1` gave p97 ATPase inh -1.2, L major viab 88.3* and ROMK mod -1.5.
COCCCNCCCOc1ccc(Cl)cc1Br was read as HCT116 PTEN-null 76.8, p97 ATPase inh -0.3, L major viab 87.8*, INS promoter inh -30.0 and HCT116 bCat-KO 77.5.
For COc1ccc([N+](=O)[O-])cc1NC(=O)c1cc(C)c(C)o1 the results were p97 ATPase inh 4.5, L major viab -2.9 and ROMK mod 2.6.
CCC(C)(C)n1nnnc1C(c1cc2ccc(C)cc2[nH]c1=O)N(Cc1cccnc1)Cc1ccco1 (stereo unspecified) was read as HCT116 PTEN-null 64.9, p97 ATPase inh -3.3, L major viab 82.8* and HCT116 bCat-KO 69.9.
CCN(CC)S(=O)(=O)c1cc(NC(=O)Cn2ncc(Cl)c(Cl)c2=O)ccc1C was read as p97 ATPase inh 3.5.
`CCC(C)(NC(=O)c1ccc2c(c1)OCO2)C(=O)NC1CCCCC1` (stereo unspecified) gave p97 ATPase inh -2.0, L major viab -6.2, INS promoter inh -20.0 and ROMK mod 0.664.
`Nc1c(C(=O)O)sc2nc(-c3ccccc3)cc(-c3ccc(F)cc3)c12` gave p97 ATPase inh 12.4 and ROMK mod -0.339.
`COc1cccc2[nH]c3c(N4CCN(Cc5ccc6c(c5)OCO6)CC4)ncnc3c12` gave HCT116 PTEN-null 69.6, p97 ATPase inh 3.3, L major viab 89.0*, INS promoter inh 8.3 and HCT116 bCat-KO 71.5.
Cc1nc2ccc(-c3nc4ccccc4o3)cc2[nH]1 was read as HCT116 PTEN-null 92.0, p97 ATPase inh 11.8, L major viab 72.1*, INS promoter inh 64.1 and HCT116 bCat-KO 89.1.
For CC1(C)Cc2c(sc3nc(SCC#N)n(C4CCCCC4)c(=O)c23)CO1 the results were ROMK mod -0.11.
CC1(C)CCCN(C(=O)c2ccc3c(c2NCCO)C(=O)c2ccccc2C3=O)C1 was read as HCT116 PTEN-null 74.1, p97 ATPase inh -5.4, L major viab 99.9*, INS promoter inh 16.7, ROMK mod -1.77 and HCT116 bCat-KO 72.3.
